Test results from ChEMBL document CHEMBL2218924, “A broad activity screen in support of a chemogenomic map for kinase signalling research and drug discovery” (Biochem J, 2013).

Legend:
[1] = target: T1, Protein kinase C epsilon type (Homo sapiens) (UniProt Q02156); conditions: at 1 µM
T1 sequence (whole entry): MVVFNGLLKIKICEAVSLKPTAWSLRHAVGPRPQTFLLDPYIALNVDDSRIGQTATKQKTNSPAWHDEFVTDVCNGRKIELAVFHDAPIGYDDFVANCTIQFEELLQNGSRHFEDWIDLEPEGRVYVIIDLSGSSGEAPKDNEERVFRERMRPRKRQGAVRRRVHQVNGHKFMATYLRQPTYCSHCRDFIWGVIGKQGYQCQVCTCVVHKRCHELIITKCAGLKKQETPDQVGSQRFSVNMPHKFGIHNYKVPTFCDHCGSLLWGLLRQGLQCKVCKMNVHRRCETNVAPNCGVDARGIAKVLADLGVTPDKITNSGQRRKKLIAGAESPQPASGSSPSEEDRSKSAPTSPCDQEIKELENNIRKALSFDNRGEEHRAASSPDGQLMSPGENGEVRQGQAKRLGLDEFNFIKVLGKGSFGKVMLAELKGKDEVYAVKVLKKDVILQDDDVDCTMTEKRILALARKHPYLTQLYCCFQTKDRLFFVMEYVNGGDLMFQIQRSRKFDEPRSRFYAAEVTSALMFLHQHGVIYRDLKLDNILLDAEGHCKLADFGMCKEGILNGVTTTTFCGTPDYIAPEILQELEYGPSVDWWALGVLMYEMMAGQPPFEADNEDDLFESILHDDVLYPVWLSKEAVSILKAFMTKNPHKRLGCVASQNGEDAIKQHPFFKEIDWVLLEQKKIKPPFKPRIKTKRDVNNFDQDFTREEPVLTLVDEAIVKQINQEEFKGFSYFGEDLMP

[2] = target: T1, Protein kinase C epsilon type (Homo sapiens); conditions: at 10 µM

| Structure (SMILES) | residual activity [1] | residual activity [2] |
| --- | --- | --- |
| COc1cc2nccc(Oc3ccc(NC(=S)NC(=O)c4ccccc4C)cc3)c2cc1OC | 85% | 88% |
| O=S(=O)(NCCNC/C=C/c1ccc(Br)cc1)c1cccc2cnccc12 | – | 76% |
| O=C1NC(=O)C(c2c[nH]c3ccccc23)=C1c1c[nH]c2ccccc12 | 63% | 21% |
| CN(C)S(=O)(=O)c1ccc2c(c1)/C(=C/c1cc3c([nH]1)CCCC3)C(=O)N2 | 98% | 85% |
| O=C(NC(NC(=S)Nc1ccc(F)c([N+](=O)[O-])c1)C(Cl)(Cl)Cl)C(c1ccccc1)c1ccccc1 (centres undefined) | 84% | 96% |
| Nc1ncnc2c1cnn2-c1ccccc1 | 80% | 101% |
| O=C1NC(=O)C(c2cn(CCCn3ccnc3)c3ccccc23)=C1Nc1ccccc1 | 21% | 3% |
| CC(C)c1nn(-c2c(Cl)cccc2Cl)c2nc(Cc3ccc(OCCO)cc3)[nH]c(=O)c12 | 99% | 82% |
| O=C(Nc1nc2ccccc2n1CCN1CCOCC1)c1cccc([N+](=O)[O-])c1 | 86% | 102% |
| Nc1ncnc2c1c(-c1ccc(Oc3ccccc3)cc1)cn2C1CCCC1 | 84% | 84% |
| NC(=O)Nc1sc(-c2ccc(F)cc2)cc1C(N)=O | 102% | 94% |
| O=C(O)/C=C/c1cc(Br)c(Br)c(Br)c1Br | 104% | 102% |
| O=C(c1ccccc1)c1ccc(N2CCOCC2)cc1O | 89% | 95% |
| O=C1Nc2ccc(Cl)cc2/C1=C/c1cc(Cl)c(O)c(Cl)c1 | 87% | 97% |
| O=C1C(Cl)=C(N2C(=O)CCC2=O)C(=O)c2ccccc21 | 90% | 26% |
